Results filed as inconclusive are left out. A call without a number means that no potency is given here. Active and inactive are the calls of the source. Unless noted, calls follow the shape of the dose curve; as a rule, active = well fitted curve in the direction sought with a large enough effect in the repeat runs; inconclusive = weak or mixed curves; inactive = no such curve, though single readings can be large; an effect the other way counts as inactive or inconclusive.
Columns and labels:
[1] = qHTS assay to identify small molecule agonists of the peroxisome proliferator-activated receptor delta (PPARd) signaling pathway - cell viability counter screen (AID 743211); also: nearly all actives have a fitted effect of over 55% in size; also: potency is read from the fitted curve at half-maximal effect
Outline: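 Read-out: CellTiter-Glo luminescence, 30 min RT, measured in the same wells as the beta-lactamase reporter. Cells: GeneBLAzer PPAR delta UAS-bla HEK293H, 3000 cells/well, compound exposure 17 h at 37C.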

[2] = molecular target: Peroxisome proliferator-activated receptor delta (Homo sapiens) (UniProt Q03181); assay: qHTS assay to identify small molecule agonists of the peroxisome proliferator-activated receptor delta (PPARd) signaling pathway (AID 743212; calls by dose curve; also: potency is read from the fitted curve at half-maximal effect)
Chain of Peroxisome proliferator-activated receptor delta (Homo sapiens) (Q03181 whole entry, looked up): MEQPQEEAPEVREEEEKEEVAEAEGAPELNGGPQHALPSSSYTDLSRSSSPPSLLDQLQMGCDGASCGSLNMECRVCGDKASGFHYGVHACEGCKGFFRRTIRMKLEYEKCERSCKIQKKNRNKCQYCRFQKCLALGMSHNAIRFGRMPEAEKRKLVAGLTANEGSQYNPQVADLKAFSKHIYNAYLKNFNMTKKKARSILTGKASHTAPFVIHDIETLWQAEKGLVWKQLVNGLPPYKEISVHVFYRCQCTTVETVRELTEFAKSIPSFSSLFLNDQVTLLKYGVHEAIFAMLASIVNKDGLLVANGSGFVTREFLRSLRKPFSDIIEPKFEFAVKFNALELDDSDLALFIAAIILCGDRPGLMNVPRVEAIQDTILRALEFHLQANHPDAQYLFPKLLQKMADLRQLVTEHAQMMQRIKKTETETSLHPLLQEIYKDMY
Outline: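 HEK293H PPARd-bla cells; 5 h preincubation 37 C/5% CO2; compound (DMSO) 37 C; LiveBLAzer B/G FRET substrate 2 h RT; fluorescence intensity.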

[3] = qHTS assay to identify small molecule antagonists of the peroxisome proliferator-activated receptor delta (PPARd) signaling pathway - cell viability counter screen (AID 743213); also: nearly all actives have a fitted effect of over 50% in size; also: potency is read from the fitted curve at half-maximal effect
Outline: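 Agonist-stimulated (L165041, 300 nM final) HEK293H PPARd UAS-bla cells are exposed to compounds for 17 h at 37 C, and ATP-based luminescence (CellTiter-Glo) from the same wells reports cytotoxicity.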

[4] = qHTS assay to identify small molecule agonists of the farnesoid-X-receptor (FXR) signaling pathway - cell viability counter screen (AID 743218); also: nearly all actives have a fitted effect of over 45% in size; also: potency is read from the fitted curve at half-maximal effect
Outline: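 HEK 293T FXR-bla cells; 5 h pre-incubation, 16 h compound exposure at 37 C; LiveBLAzer substrate 2 h RT, then CellTiter-Glo 30 min RT, luminescence.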

[5] = molecular target: Bile acid receptor (Homo sapiens) (UniProt Q96RI1); assay: qHTS assay to identify small molecule agonists of the farnesoid-X-receptor (FXR) signaling pathway (AID 743220; active = well fitted activation curve with a large enough effect in the signal ratio in the repeat runs, not every such curve was filed as active; the % refers to the signal ratio)
Chain of Bile acid receptor (Homo sapiens) (Q96RI1 whole entry, looked up): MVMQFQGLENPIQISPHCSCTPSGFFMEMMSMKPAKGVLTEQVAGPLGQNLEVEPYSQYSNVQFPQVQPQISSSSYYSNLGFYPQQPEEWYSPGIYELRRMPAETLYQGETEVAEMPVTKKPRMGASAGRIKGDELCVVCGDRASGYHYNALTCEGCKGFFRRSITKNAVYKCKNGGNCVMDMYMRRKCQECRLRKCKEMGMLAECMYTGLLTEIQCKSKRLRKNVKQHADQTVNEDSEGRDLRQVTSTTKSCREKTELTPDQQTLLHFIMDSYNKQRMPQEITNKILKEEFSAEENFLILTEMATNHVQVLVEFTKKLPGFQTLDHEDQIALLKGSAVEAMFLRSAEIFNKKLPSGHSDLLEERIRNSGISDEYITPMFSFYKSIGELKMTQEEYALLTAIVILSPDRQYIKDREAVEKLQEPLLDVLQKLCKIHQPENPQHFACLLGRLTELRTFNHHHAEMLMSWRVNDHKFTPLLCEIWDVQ
Outline: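 Beta-lactamase reporter under UAS control in GeneBLAzer FXR HEK 293T cells (5000/well) measured with LiveBLAzer FRET substrate after 2 h at room temperature. Compound exposure lasted 16 h at 37C.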

[6] = qHTS assay to identify small molecule antagonists of the farnesoid-X-receptor (FXR) signaling pathway - cell viability counter screen (AID 743221; active = well fitted cell-killing curve with a large enough effect in the repeat runs, not every such curve was filed as active; also: nearly all actives have a fitted effect of over 50% in size; also: potency is read from the fitted curve at half-maximal effect)
Outline: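 HEK 293T FXR-bla cells, 5 h pre-incubation; compound + CDCA 50 uM final, 16 h, 37 C; beta-lactamase FRET read first, then CellTiter-Glo luminescence, 30 min RT.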

[7] = qHTS assay to identify small molecule agonists of the vitamin D receptor (VDR) signaling pathway - cell viability counter screen (AID 743224); also: nearly all actives have a fitted effect of over 50% in size; also: potency is read from the fitted curve at half-maximal effect
Outline: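 Luminescence from CellTiter-Glo, read after 30 min at room temperature, reports viability of VDR-bla cells treated with compounds for 16 h at 37C in the wells used for the beta-lactamase FRET read.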

[8] = qHTS assay to identify small molecule antagonists of the vitamin D receptor (VDR) signaling pathway - cell viability counter screen (AID 743225); also: nearly all actives have a fitted effect of over 50% in size; also: potency is read from the fitted curve at half-maximal effect
Outline: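 Viability counter screen run in the same wells as the beta-lactamase reporter assay: HEK 293T VDR-UAS-bla cells, 16 h compound exposure at 37C with 3 nM (final) 1-alpha,25-dihydroxyvitamin D3. CellTiter-Glo luminescence, 30 min, room temperature.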

[9] = qHTS assay to identify small molecule agonists of the NFkB signaling pathway (AID 1159509; active = well fitted curve in the direction sought with a large enough effect in the signal ratio in the repeat runs, not every such curve was filed as active; the % refers to the signal ratio; also: series mostly up to about 61 µM)
Outline: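 NFkB-bla ME-180 cells carry a beta-lactamase reporter under an NF-kB response element. They were plated overnight, then exposed to compounds for 5 h at 37 C. Read-out is LiveBLAzer FRET after 1.5 hr at room temperature (405 nm excitation; 460/530 nm emission).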

[10] = qHTS assay to identify small molecule agonists of the NFkB signaling pathway - cell viability counter screen (AID 1159515; calls by dose curve; also: series mostly up to about 61 µM; nearly all actives have a fitted effect of over 55% in size)
Outline: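 Luminescence from CellTiter-Glo (30 min, room temperature) gives viability, measured in the same wells as the beta-lactamase reporter read. Cells were NFkB-bla ME-180, 2,000 per well, treated 5 hr with compounds.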

[11] = qHTS assay to identify small molecule agonists of the endoplasmic reticulum stress response signaling pathway (AID 1159516; active = well fitted activation curve with a large enough effect in the signal ratio in the repeat runs, not every such curve was filed as active; the % refers to the signal ratio)
Outline: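 Read-out is beta-lactamase cleavage of a FRET substrate (405 nm excitation; 460 and 530 nm emissions) in ESRE-bla HeLa cells after a 5 hr compound exposure at 37 C. Substrate incubation ran 2 hr at room temperature.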

[12] = qHTS assay to identify small molecule agonists of the endoplasmic reticulum stress response signaling pathway - cell viability counter screen (AID 1159517; calls by dose curve)
Outline: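 HeLa cells carrying an ESRE-driven beta-lactamase reporter receive compound for 5 hr at 37 C. Cell viability is then gauged with CellTiter-Glo by luminescence, 30 min at room temperature.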

[13] = molecular target: Nuclear receptor ROR-gamma (Homo sapiens) (UniProt P51449); assay: qHTS assay to identify small molecule antagonists of the retinoid-related orphan receptor gamma (ROR-gamma) signaling pathway (AID 1159521; also: nearly all actives have a fitted effect of over 50% in size; also: potency is read from the fitted curve at half-maximal effect)
Outline: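 Luminescence readout (ONE-Glo, 30 min RT) after 16 h doxycycline induction; loss of signal scored as antagonism. CHO cells with TET-inducible RORγ and RORE-LUC reporter; compounds added 2 h before 1 uM final doxycycline.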

[14] = qHTS assay to identify small molecule agonists of the AP-1 signaling pathway - cell viability counter screen (AID 1159525; calls by dose curve; also: nearly all actives have a fitted effect of over 55% in size)
Outline: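 Luminescent ATP readout (Cell Titer Glo, 30 min RT), normalised to DMSO and tetra n-octyl ammonium bromide controls. Cells were ME-180 AP-1-bla in 0.5% dialyzed FBS Opti-MEM, with a 5 h, 37 °C compound exposure.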

[15] = qHTS assay to identify small molecule agonists of the AP-1 signaling pathway (AID 1159526; calls by dose curve)
[16] = molecular target: Bile acid receptor (Homo sapiens) (UniProt Q96RI1); assay: qHTS assay to identify small molecule antagonists of the farnesoid-X-receptor (FXR) signaling pathway (AID 743217; active = well fitted inhibition curve with a large enough effect in the signal ratio in the repeat runs, not every such curve was filed as active; the % refers to the signal ratio; also: potency is read from the fitted curve at half-maximal effect)
Outline: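 HEK 293T FXR-UAS-bla, 5000 cells/well; compound + CDCA 50 uM final; 16 h, 37 °C; B/G FRET substrate 2 h RT; fluorescence.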

[17] = molecular target: Vitamin D3 receptor (Homo sapiens) (UniProt P11473); assay: qHTS assay to identify small molecule agonists of the vitamin D receptor (VDR) signaling pathway (AID 743222; calls by dose curve)
Chain of Vitamin D3 receptor (Homo sapiens) (P11473 whole entry, looked up): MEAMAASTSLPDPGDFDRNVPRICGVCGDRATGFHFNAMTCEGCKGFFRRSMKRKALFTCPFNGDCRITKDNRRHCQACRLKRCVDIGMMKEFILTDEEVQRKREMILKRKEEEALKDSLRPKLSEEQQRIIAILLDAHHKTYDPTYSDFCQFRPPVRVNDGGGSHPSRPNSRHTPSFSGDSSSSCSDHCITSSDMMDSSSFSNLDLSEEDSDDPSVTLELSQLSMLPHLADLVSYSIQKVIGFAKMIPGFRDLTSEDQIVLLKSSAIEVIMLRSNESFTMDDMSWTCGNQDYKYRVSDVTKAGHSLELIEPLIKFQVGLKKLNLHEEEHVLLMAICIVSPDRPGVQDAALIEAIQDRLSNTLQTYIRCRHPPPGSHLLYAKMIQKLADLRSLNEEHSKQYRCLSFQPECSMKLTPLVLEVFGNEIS
Outline: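 VDR-bla cells, 2,000/well; 4 h preincubation 37C; cpd (DMSO) 16 h; LiveBLAzer B/G substrate 2 h RT; fluorescence intensity read.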

[18] = molecular target: Peroxisome proliferator-activated receptor delta (Homo sapiens) (UniProt Q03181); assay: qHTS assay to identify small molecule antagonists of the peroxisome proliferator-activated receptor delta (PPARd) signaling pathway (AID 743215; active = well fitted inhibition curve with a large enough effect in the signal ratio in the repeat runs, not every such curve was filed as active; the % refers to the signal ratio; also: series mostly up to about 62 µM)
Outline: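 Read-out is beta-lactamase FRET fluorescence, measured 2 h after substrate addition at room temperature. Beforehand, UAS-bla HEK293H cells carrying the PPARd reporter were exposed to compounds with L165041 at 300 nM final for 17 h at 37 C.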

[19] = qHTS assay to identify small molecule antagonists of the retinoid-related orphan receptor gamma (ROR-gamma) signaling pathway - cell viability counter screen (AID 1159520); also: nearly all actives have a fitted effect of over 50% in size
Outline: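 Cytotoxicity was read from cellular ATP (CellTiter-Glo luminescence) after 16 hr at 37 C with 1 uM doxycycline induction. The inducer was added 2 hr after compound transfer to Tet-on ROR gamma CHO cells.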

[20] = molecular target: Vitamin D3 receptor (Homo sapiens) (UniProt P11473); assay: qHTS assay to identify small molecule antagonists of the vitamin D receptor (VDR) signaling pathway (AID 743223; active = well fitted inhibition curve with a large enough effect in the signal ratio in the repeat runs, not every such curve was filed as active; the % refers to the signal ratio)
Outline: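 Beta-lactamase reporter read-out: FRET substrate fluorescence after 2 h at room temperature, following 16 h exposure of VDR-bla cells to test compound plus 3 nM (final) 1alpha,25-dihydroxyvitamin D3 agonist at 37C.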

Row | Compound | Potency [1] | Potency [2] | Potency [3] | Potency [4] | Potency [5] | Potency [6] | Potency [7] | Potency [8] | outcome [9] | outcome [10] | outcome [11] | outcome [12] | Potency [13] | outcome [14] | outcome [15] | Potency [16] | outcome [17] | Potency [18] | Potency [19] | outcome [20]
1 | O=C(CCCN1CCN(c2ccc(F)cc2)CC1)NC1c2ccccc2CSc2ccccc21 (stereo not given) | 9.44 µM (active) | inactive | 8.41 µM (active) | 10.6 µM (active) | inactive | 26.6 µM (active) | 13.3 µM (active) | 23.9 µM (active) | inactive | inactive | inactive | inactive | 13.3 µM (active) | inactive | inactive | – | – | – | – | –
2 | O=C(c1ccc(O)cc1)c1ccc(Cl)cc1 | inactive | – | inactive | inactive | inactive | inactive | inactive | inactive | inactive | inactive | inactive | inactive | inactive | inactive | inactive | inactive | inactive | – | – | –
3 | COc1ccc([C@@H]2Sc3ccccc3NC(=O)[C@@H]2O)cc1 | inactive | – | – | inactive | inactive | inactive | inactive | inactive | inactive | inactive | inactive | inactive | – | – | inactive | – | inactive | inactive | inactive | –
4 | COCCOC | inactive | – | inactive | inactive | inactive | inactive | inactive | inactive | inactive | inactive | inactive | inactive | 41.3 µM (active) | inactive | – | inactive | inactive | – | – | inactive
5 | CC(C)CCCC(=O)O | inactive | inactive | inactive | inactive | inactive | inactive | inactive | inactive | inactive | inactive | inactive | inactive | inactive | – | inactive | inactive | inactive | inactive | – | –
6 | Cc1oc(C)c(C(=O)Nc2ccccc2)c1C | inactive | inactive | – | inactive | – | – | – | – | inactive | inactive | inactive | inactive | – | – | inactive | – | inactive | – | inactive | inactive
7 | N#C/C(=C1\SCC(c2ccccc2Cl)S1)n1ccnc1 (stereo not given) | inactive | – | inactive | inactive | – | inactive | inactive | inactive | inactive | inactive | inactive | inactive | – | – | inactive | – | – | inactive | inactive | –
8 | CC(C)c1nnc2ccc(-c3ocnc3-c3cc(F)ccc3F)cn12 | inactive | – | inactive | inactive | inactive | inactive | inactive | inactive | inactive | inactive | inactive | inactive | – | – | – | – | – | – | inactive | inactive
9 | O=C(Nc1ccccc1)Nc1ccccc1 | inactive | inactive | inactive | – | – | – | inactive | inactive | inactive | inactive | inactive | inactive | inactive | inactive | inactive | – | – | inactive | – | –
10 | COc1ccc(CCC(=O)c2c(O)cc(O[C@@H]3O[C@H](CO)[C@@H](O)[C@H](O)[C@H]3O[C@@H]3O[C@@H](C)[C@H](O)[C@@H](O)[C@H]3O)cc2O)cc1O | inactive | – | inactive | inactive | – | inactive | inactive | inactive | inactive | inactive | inactive | inactive | – | – | inactive | – | inactive | – | inactive | inactive
11 | COCC(O)CO (stereo not given) | inactive | inactive | inactive | inactive | – | inactive | inactive | inactive | inactive | inactive | inactive | inactive | – | – | – | – | – | inactive | inactive | –
12 | CCOc1cc(N)c(Cl)cc1C(=O)NCC1CN(Cc2ccc(F)cc2)CCO1 (stereo not given) | inactive | inactive | inactive | – | inactive | inactive | inactive | inactive | inactive | inactive | inactive | inactive | – | – | inactive | – | inactive | inactive | inactive | inactive
13 | CCCc1c(OCCCOc2ccc(OCC(=O)O)cc2)ccc(C(C)=O)c1O | – | 0.011 µM (active) | – | – | – | inactive | inactive | inactive | inactive | inactive | inactive | inactive | – | – | – | inactive | – | – | inactive | inactive
14 | N#C[C@@H]1C[C@@H]2C[C@@H]2N1C(=O)[C@@H](N)C12CC3CC(CC(O)(C3)C1)C2 | inactive | – | – | inactive | inactive | inactive | inactive | inactive | inactive | inactive | inactive | inactive | – | – | inactive | inactive | inactive | – | inactive | –
15 | COC(=O)c1cc(Cl)ccc1NS(=O)(=O)C(F)(F)F | inactive | – | inactive | inactive | inactive | inactive | inactive | inactive | inactive | inactive | inactive | inactive | inactive | inactive | inactive | inactive | – | – | – | –
16 | O=C(Nc1ccc([N+](=O)[O-])cc1)Nc1ccc([N+](=O)[O-])cc1 | – | – | – | 0.75 µM (active) | inactive | – | – | inactive | inactive | inactive | inactive | inactive | 2.37 µM (active) | inactive | inactive | inactive | inactive | inactive | – | inactive
17 | Fc1ccccc1[C@@H](F)COC1CCC(Nc2ncnc3[nH]ncc23)CC1 (stereo not given in full) | – | inactive | inactive | inactive | inactive | inactive | – | – | inactive | inactive | inactive | inactive | 12.2 µM (active) | inactive | inactive | 43.6 µM (active) | inactive | – | – | –
18 | OCC1CC=CCC1 (stereo not given) | inactive | inactive | inactive | – | – | inactive | inactive | inactive | inactive | inactive | inactive | inactive | inactive | inactive | inactive | – | inactive | inactive | – | inactive
